In all, about 330,000 compounds went through this assay and about 5,800 (1.8%) were called active. The sample holds actives, similar compounds and a random draw of the others, so the mix is not that of the screen. No stated cut-off is given here; in the data, active means inhibition mostly above about 38% (no sharp cut-off); inactive means mostly below about 40%.
target: Orexin/Hypocretin receptor type 1 (Homo sapiens) (UniProt O43613); assay: antagonists of human orexin 1 receptor (OX1R) (AID 485270); conditions: OX1R-expressing cells, FRET antagonist read-out; at 6.6 µM; stronger effect = higher value;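 further: 0% = agonist challenge alone and 100% = reference antagonist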
Sequence (O43613 whole entry, looked up): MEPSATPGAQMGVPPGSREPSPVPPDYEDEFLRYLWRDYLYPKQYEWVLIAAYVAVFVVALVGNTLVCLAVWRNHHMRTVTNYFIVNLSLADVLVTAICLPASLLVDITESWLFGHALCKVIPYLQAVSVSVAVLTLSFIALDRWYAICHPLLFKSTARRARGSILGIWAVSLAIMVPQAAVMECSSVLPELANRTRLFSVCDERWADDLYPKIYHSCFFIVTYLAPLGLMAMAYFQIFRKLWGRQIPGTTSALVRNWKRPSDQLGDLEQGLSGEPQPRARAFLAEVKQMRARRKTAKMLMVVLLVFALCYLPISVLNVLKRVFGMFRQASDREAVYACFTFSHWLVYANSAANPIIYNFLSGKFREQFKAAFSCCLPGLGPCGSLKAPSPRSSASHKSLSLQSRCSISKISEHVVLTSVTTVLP

Row | Compound | inhibition
1 | O=C(NCCCN1CCOCC1)c1ccc([N+](=O)[O-])cc1[N+](=O)[O-] | 70.3% (active)
2 | COc1ccc(NC(=O)Nc2ccc3c(c2)C(=O)N([C@H](C)CO)C[C@H](C)[C@@H](CN(C)C(=O)Nc2ccc4c(c2)OCO4)O3)cc1 | 8.87% (inactive)
3 | O=[N+]([O-])c1cccc(/C=N/Nc2ncc(Br)cn2)c1 | 25.3% (inactive)
4 | C=CC[C@H](CC(=O)OC(C)(C)C)C(=O)OC[C@H]1CCCN1C(=O)[C@H](CC=C)CC(=O)N(CCO)Cc1ccccc1 | 2.54% (inactive)
5 | CCOc1ccc(NC(=O)CCS(=O)(=O)c2cccc3nsnc23)cc1 | 85.9% (active)
6 | O=C(Nc1ccccc1)N1CCN(C(=O)Nc2ccccc2)CC1 | 7.94% (inactive)
7 | CN(C(=O)CSc1cccc[n+]1[O-])C1CCCCC1 | 1.33% (inactive)
8 | CC1O[C@H](OC2C(COC3OC(CO)C(O)[C@H](O)C3O)OC(OC3CC[C@]4(C)C(CC[C@@]5(C)[C@@H]4C=C[C@]46OC[C@@]7(CCC(C)(C)C[C@H]74)C(O)C[C@@]56C)C3(C)C)C(O)C2O)C(O)C(O)C1O (some centres not stated) | 0.25% (inactive)
9 | COc1ccc(-n2c(C)cc(C(=O)COC(=O)c3cc(OC)c(OC)cc3NC(=O)c3cccs3)c2C)cc1 | 1.91% (inactive)
10 | Cn1cncc1C#Cc1c(-c2ccsc2)sc2ccccc12 | 10.4% (inactive)
11 | Cc1c(NC(=O)Nc2ccccc2Cl)sc(=S)n1C | 12.2% (inactive)
12 | CC(C)CC[n+]1ccn(C2=C([O-])c3ccccc3C(=O)/C2=N\S(=O)(=O)c2ccccc2)c1 | 79.9% (active)
13 | CCn1nnnc1SCC(=O)c1ccc(C)cc1C | 12.5% (inactive)
14 | CCOC(=O)C1CCCN(C(=O)CSc2nnc3nc(C)cc(C)n23)C1 (configuration not stated) | 0.28% (inactive)
15 | O=C(OCC(=O)N1CCCCC1)c1ccc(OC(F)(F)F)cc1 | 10.9% (inactive)
16 | Cc1cc(C(=O)OCC(=O)N2C(C)CCCC2C)c2ccccc2n1 (configuration not stated) | 10.9% (inactive)
17 | CCOc1ccc(N(CC(=O)NCc2ccc(OC)cc2)S(=O)(=O)c2c(C)noc2C)cc1 | 0.77% (inactive)
18 | Cc1oc2cc([N+](=O)[O-])c(O)c([N+](=O)[O-])c2c1C(=O)c1ccc(Br)cc1 | 67.5% (active)
19 | CC(=O)c1c(C)[nH]c(C(=O)COC(=O)CCOc2ccc(C)cc2)c1C | 11.2% (inactive)
20 | C=CC[C@@H](CC(=O)NCCO)C(=O)N[C@H](C)COC(=O)[C@@H](CC=C)CC(=O)OC(C)(C)C | 5% (inactive)
21 | COc1ccc(C(=O)NCc2ccccc2C)cc1S(=O)(=O)NC1CCCC1 | 8.7% (inactive)
22 | C[C@H](CO)N1C[C@H](C)[C@@H](CN(C)S(=O)(=O)c2ccc(F)cc2)Oc2c(NC(=O)Nc3ccccc3)cccc2C1=O | 3.72% (inactive)

Row | Compound | inhibition
23 | CS(=O)(=O)N(CC(=O)N1CCN(c2cccc(Cl)c2)CC1)c1ccccc1 | -2.69% (inactive)
24 | O=C1N[C@@H](c2ccccc2)COC(=O)[C@H](Cc2ccc(F)cc2)C/C=C\C[C@@H]1CC(=O)N(CCO)Cc1ccccc1 | 13.5% (inactive)
25 | CCN(CC)CCN1C(=O)C(=O)/C(=C(/O)c2ccc(OC)c(OC)c2)C1c1ccccn1 (configuration not stated) | 51.5% (active)
26 | CCCc1cc(=O)[nH]c(SCC(=O)Nc2ccc(C(=O)Nc3ccccc3OC)cc2)n1 | 14.2% (inactive)
27 | O=C(COC(=O)c1ccco1)Nc1ccc(Cl)cn1 | 1.22% (inactive)
28 | CC(=O)N1CCN(C(=O)c2cccc(S(=O)(=O)Nc3ccc(C)cc3)c2)CC1 | -3.44% (inactive)
29 | Oc1ccc(N=Cc2sc3ccccc3c2Cl)cc1 | 36.6% (inactive)
30 | Nc1[nH][nH]c(=O)c1N=Nc1ccc2c(c1)OCO2 | 84.8% (active)
31 | Cc1noc(C)c1S(=O)(=O)N(C)C[C@H]1Oc2ccc(NC(=O)C3CCCCC3)cc2C(=O)N([C@H](C)CO)C[C@@H]1C | 3.64% (inactive)
32 | CC(=O)c1cccc(NC(=O)C2CCCN(S(=O)(=O)c3cccc4nonc34)C2)c1 (configuration not stated) | 24.2% (inactive)
33 | O=C(CC(O)(C(F)(F)F)C(F)(F)F)Nc1ccc(Cl)c(Cl)c1 | 68.7% (active)
34 | COc1cccc(NC(=O)C2c3cc(OC)c(OC)cc3C(=O)N(C)C2c2cccnc2)c1 (configuration not stated) | 10.3% (inactive)
35 | CC(=O)C(CC(=O)N1CCCC1)C(=O)Nc1ccc(Cl)cc1 (configuration not stated) | -2.02% (inactive)
36 | Cc1cc(=O)oc(C)c1C(=O)NCCN(C)Cc1ccccc1 | 98.2% (active)
37 | Cc1ccccc1NC(=O)CSC(=O)c1ccccc1 | 3.63% (inactive)
38 | CN(CC(=O)Nc1ccc(C(N)=O)cc1)S(=O)(=O)c1ccc2c(c1)OCCO2 | 6.44% (inactive)
39 | CC[C@]12c3[nH]c4ccc(Cl)cc4c3CCN1C(=O)[C@@H](CC(=O)NCCCOC)C[C@@H]2C(=O)N1CCN(C(=O)C2CC2)CC1 | -3.2% (inactive)
40 | O=C(COC(=O)c1ccc(F)c(S(=O)(=O)N2CCOCC2)c1)NCc1ccc2c(c1)OCO2 | 7.1% (inactive)
41 | C[C@@H](CN1CCC[C@H]1CN1C(N)=NC[C@@H]1Cc1ccccc1)N1C[C@@H](Cc2ccccc2)N(CCCC2CCCC2)C1=N | 11.4% (inactive)
42 | CC(=O)Oc1cccc(C(=O)Nc2ccccc2NC(=O)c2cccc(OC(C)=O)c2)c1 | 6.54% (inactive)
43 | CN(C(=O)CSc1nnc(-c2n[nH]c3ccccc23)o1)c1ccccc1 | 91.9% (active)
44 | O=C(c1ccncc1)c1ccc([N+](=O)[O-])cc1 | 163% (active)

Row | Compound | inhibition
45 | COc1ccc(C2(c3ccc(OC)cc3)NC(=O)N(CC(=O)Nc3cc(C)on3)C2=O)cc1 | 14% (inactive)
46 | CC1=NN(c2ccccc2)C(=O)C1C(=O)c1ccc([N+](=O)[O-])cc1 (configuration not stated) | 33.4% (inactive)
47 | CN=C(Nc1cccc(S(=O)(=O)N2CCOCC2)c1)c1ccccc1 | 2.1% (inactive)
48 | COc1ccc(C(=O)COC(=O)c2ccc([N+](=O)[O-])s2)cc1OC | 38.5% (active)
49 | Cc1ccc(S(=O)(=O)NC2CCCCCC2)cc1 | 10.9% (inactive)
50 | Cc1onc(-c2ccccc2Cl)c1C(=O)NCCn1ccc2ccccc21 | 69.4% (active)
51 | O=C(CCNC(=O)c1ccccc1)Nc1nc2ccccc2s1 | 7.04% (inactive)
52 | O=C(CCCCCN1C(=O)c2cccc3cccc(c23)C1=O)NCc1ccco1 | 9.93% (inactive)
53 | CCOC(=O)[C@H]1[C@H]2COc3ccccc3[C@@H]2N2C(=O)CN(Cc3ccccc3)C(=O)[C@@]12C | 11.5% (inactive)
54 | COc1cc(OC)cc(-c2c(C#Cc3ccsc3)c3cc(-c4ccc(OC)cc4F)ccc3n2C)c1 | 9.29% (inactive)
55 | COc1ccccc1-c1nnc2n1N=C(c1ccc(OC(F)F)c(OCC3CC3)c1)CS2 | 9.14% (inactive)
56 | Cc1cccc(-c2nnc(SCC(=O)O)n2Cc2ccccc2)c1 | -2.09% (inactive)
57 | N#Cc1c(NCCO)ccc([N+](=O)[O-])c1NCCO | 49.8% (active)
58 | COCCn1c(C)cc(C(=O)CN2c3cccc4cccc(c34)S2(=O)=O)c1C | 24.1% (inactive)
59 | O=C(Oc1ccc(Br)cc1C(=S)N1CCOCC1)c1cccc([N+](=O)[O-])c1 | 18.1% (inactive)
60 | CCN1CCN(c2c(Cl)cccc2NC(=O)c2ccc(Br)o2)CC1 | 14.6% (inactive)
61 | COc1ccc(N(C)C(=O)C2CCN(S(=O)(=O)c3cccc4nsnc34)CC2)cc1 | 14.4% (inactive)
62 | Cc1ccc(NC(=O)CSc2nnc(-c3cnccn3)n2Cc2ccco2)cc1C | 18.9% (inactive)
63 | COc1ccc2c(Cl)c(C(=O)NCc3ccco3)sc2c1 | 5.49% (inactive)
64 | COc1ccccc1OCCNCC(O)COc1cccc2[nH]c3ccccc3c12 (configuration not stated) | 59.7% (active)
65 | NS(=O)(=O)c1ccc(CCNC(=O)c2ccc(Cl)cc2[N+](=O)[O-])cc1 | 26.8% (inactive)
66 | O=C(Nc1cccnc1Cl)c1cc(-c2cccc(Cl)c2)on1 | 11.7% (inactive)

Row | Compound | inhibition
67 | NS(=O)(=O)c1ccc(CCNC(=O)CNC(=O)Cc2ccccc2)cc1 | 1.42% (inactive)
68 | COc1ccccc1N(CC(=O)Nc1ccc(C)cc1Cl)S(=O)(=O)c1cccs1 | 9.45% (inactive)
69 | CNC[C@@H]1Oc2c(NS(C)(=O)=O)cccc2C(=O)N([C@@H](C)CO)C[C@H]1C | -1.47% (inactive)
70 | CC(Sc1nncn1C)C(=O)NCCC1=CCCCC1 (configuration not stated) | 5.26% (inactive)
71 | CCN(CC)S(=O)(=O)c1ccc(N2CCCC2)c(NC(=O)c2ccc([N+](=O)[O-])o2)c1 | 25.5% (inactive)
72 | O=C(/C=C/c1ccc([N+](=O)[O-])o1)NNC(=O)c1ccc(F)cc1 | 57.8% (active)
73 | COc1cc(NC(=O)c2[nH]cnc2C(N)=O)cc(C(=O)Nc2cccc(C(F)(F)F)c2)c1 | 33.6% (inactive)
74 | CC(C)NC(=O)Nc1cccc2c1O[C@@H](CN(C)S(=O)(=O)c1ccc(F)cc1)[C@@H](C)CN([C@H](C)CO)C2=O | 3.93% (inactive)
75 | Cc1ccc(CNC(=O)COC(=O)C2CCC2)cc1 | 8.9% (inactive)
76 | Cn1nc(-c2ccc(Cl)cc2)c2cc(C(=O)NCc3ccco3)sc21 | 56.6% (active)
77 | Cc1ccc(N2C(=O)N3[C@@H]4c5ccccc5OC[C@@H]4[C@@H](c4ccccc4)[C@@]3(C)C2=O)cc1 | 4.13% (inactive)
78 | CN(C(=O)CSc1nnc(-c2c[nH]c3ccccc23)o1)C1CCS(=O)(=O)C1 (configuration not stated) | 16.6% (inactive)
79 | COc1ccc(-c2cc3ncccc3cn2)cc1 | 21.6% (inactive)
80 | COc1cc(/C=C/C(=O)Nc2ccc(OC)c(S(=O)(=O)N3CCOCC3)c2)ccc1OCC#N | 6.14% (inactive)
81 | Cc1ccc(C(=O)OCc2nc(N)nc(Nc3ccccc3C)n2)cc1 | -2.57% (inactive)
82 | Cc1cc(OCCCC(=O)NCCN2C(=O)S/C(=C\c3cccnc3)C2=O)ccc1Cl | 97.5% (active)
83 | Cc1cc(NC(=O)CSCC(=O)NC(C)c2ccccc2)no1 (configuration not stated) | -1.97% (inactive)
84 | Cc1ccc(S(=O)(=O)N(CC(=O)N2CCc3ccccc3C2)c2cccc(Cl)c2)cc1 | 40% (inactive)
85 | CC1(C(=O)N/N=C/c2cc3c(cc2Br)OCO3)CC1(Br)Br (configuration not stated) | 26.7% (inactive)
86 | COc1ccccc1NC(=O)COC(=O)c1ccccc1SCC(=O)N1CCCC1 | 23.9% (inactive)
87 | C=CCn1c(SCC(=O)NCc2ccccc2)nnc1-c1cc(Br)ccc1O | 13.4% (inactive)

Source: PubChem BioAssay AID485270 (The Scripps Research Institute Molecular Screening Center, 2010)
